Compounds with a hit are over-represented: about 3.6% of the library has one in this group of screens.
FUS suppressor: FUS proteinopathy suppression in yeast. 390,000 compounds, 0.24% hits. Potency, µM (highest dose often 76.6 µM), actives largely listed as activators. AID 1347120. S. cerevisiae FUS-expressing, growth rescue, OD600, 24 h;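 further: plate controls were DMSO vehicle for no effect and reference control for full effect; nearly all actives have a fitted effect of over 55% in size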
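FUS-expressing yeast, raffinose-pregrown, induced in 2% galactose minimal medium at OD 0.005; compounds in a dilution series, 24hr at 30C. Growth restoration read as absorbance at 600 nm. CP55940 positive control, DMSO negative.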
MmCpn inh: blocks the Methanococcus maripaludis chaperonin Mm-Cpn | purified Mm-Cpn ATPase, ADP Transcreener TR-FRET | Potency, µM (highest dose often 76.9 µM), for the others: at the highest dose activity, negative = inhibition, usual class: inhibitors | 330,000 compounds, 0.031% hits | AID 504842; further: on the % scale 0 is the no-effect control and ±100 the full control effect; nearly all actives have a fitted effect of over 80% in size
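ATPase turnover read by TR-FRET ADP competition (Eu cryptate antibody/ADP-d2, 665/590 nm): 10uM ATP final, 25nM Mm-CPN final, 30 min 37degC after 10-min compound preincubation, pH 7.4 Tris/KCl/MgCl2/DTT buffer.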
ClpP mod: qHTS Assay for Activators of ClpP; ATP-dependent Clp protease proteolytic subunit (Bacillus subtilis (strain 168)), P80244; purified B. subtilis ClpP, FRET peptide cleavage, 20 min; Potency, µM (highest dose often 57.5 µM), inactives show top-dose activity change, negative = active; 340,000 compounds, 1.9% hits; active means well fitted falling curve with a large enough effect; inconclusive means small, poorly fitted or top-dose-only effect; inactive means no such curve, though single readings can be large or run the other way; further: the source files actives as falling curves though it sought activators and does not explain the sign; nearly all actives have a fitted effect of over 65% in size
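Purified B. subtilis ClpP, 10 microg/mL final in Tris/HCl pH8 with KCl, BSA, glycerol and Tween-20, cleaved an Abz/nitrotyrosine-quenched decapeptide. Fluorescence (ex 320, em 430) was read at 0 and 20 min at room temperature. Delta was normalized to 5.8 microM ADEP and DMSO/no-enzyme controls.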
aSyn yeast inh: alpha-synuclein toxicity inhibition in yeast. Yeast expressing alpha-synuclein, growth rescue, BacTiter-Glo, 24 h. Potency, µM (series often up to 46.1 µM), without a hit: top-dose growth rescue (activation), hits mostly activators. 370,000 compounds, 0.14% hits; further: % of control where 0% means no effect; nearly all actives have a fitted effect of over 65% in size
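Rescue of yeast growth: cells expressing toxic alpha-synuclein, induced in galactose at OD600 0.02, incubated with compound 24 h at 30 C. ATP luminescence quantified growth; inhibitors of toxicity appear as activators.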
TDP43 rescue: inhibitors of TDP-43 toxicity in yeast | TDP-43 expressing yeast growth rescue, BacTiter-Glo, 24 h | Potency, µM (top dose mostly 46.1 µM), for inactives: at the highest dose growth rescue (activation), hits mostly activators | 410,000 compounds, 1.8% hits | AID 652104; further: % of control where 0% means no effect; nearly all actives have a fitted effect of over 50% in size
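Galactose-induced TDP-43 yeast, OD600=0.02, compound pinned; 24 hr, 30 deg C; BacTiter-Glo luminescence for growth. Inhibitors of TDP-43 toxicity read as activators.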
Abeta yeast res: A-beta toxicity reversal in yeast; yeast expressing A-beta42, growth rescue, OD600, 48 h; response scale: 0% DMSO, 100% iron-clioquinol control; Potency, µM (titrated, usually from 46.1 µM), usual class: activators; 410,000 compounds, 0.063% hits; AID 1347071; further: nearly all actives have a fitted effect of over 55% in size
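Yeast A-beta toxicity model in growth medium with pinned compounds, 48 h at 30 C; growth read as absorbance at 600 nm. Normalized to FeCl3/clioquinol equimolar mix (positive) and DMSO (negative).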
An asterisk follows results filed as active. Unless noted, the call rests on the fitted dose curve; in most records, active means well fitted curve in the direction sought with a large enough effect; inconclusive means small, poorly fitted or top-dose-only effect, or another doubt; inactive means no such curve, though single readings can be large; an effect the other way counts as inactive or inconclusive. Potency means the concentration at half of the fitted maximal effect.

`Cc1ccc(CNC(=O)Cc2csc3ccccc23)cc1` gave FUS suppressor inactive, ClpP mod 0.0%, TDP43 rescue 21.0% and Abeta yeast res inactive.
`CCC(C)(C)n1nnnc1CN(Cc1ccco1)Cc1cc2cc3c(cc2[nH]c1=O)OCO3` gave FUS suppressor inactive, MmCpn inh 0.4%, ClpP mod 31.6µM*, aSyn yeast inh -0.8%, TDP43 rescue -11.0% and Abeta yeast res inactive.
Screening O=C(c1ccc2ncsc2c1)N1CCN(c2cccc(C(F)(F)F)c2)CC1 returned FUS suppressor inconclusive, MmCpn inh -10.9%, aSyn yeast inh -1.9%, TDP43 rescue 0.0% and Abeta yeast res 17.8µM*.
`COC(=O)c1cc(-c2cccc3ccccc23)c(=O)n2c1CCC2` gave FUS suppressor inactive.
Screening COc1ccc(NC(=O)Cn2ncc3c4ccccc4n(Cc4ccccc4)c3c2=O)cc1OC returned FUS suppressor inactive, ClpP mod -9.4%, TDP43 rescue inconclusive and Abeta yeast res inactive.
For CCOc1ccc(C2CC(c3cccc(C)c3)n3ncnc3N2)cc1 (centres undefined) the results were FUS suppressor inactive, MmCpn inh -2.5%, ClpP mod 0.6%, aSyn yeast inh -1.4%, TDP43 rescue inconclusive and Abeta yeast res inactive.
Screening O=C(NC(=S)NCCN1CCOCC1)c1ccc(F)cc1 returned MmCpn inh 1.5%, ClpP mod 2.6%, aSyn yeast inh -8.6%, TDP43 rescue -34.6% and Abeta yeast res inactive.
O=C1CC(O)(C(F)(F)F)Oc2c1ccc1ccccc21 (centres undefined) was read as FUS suppressor inactive, MmCpn inh 0.3%, ClpP mod -28.9%, aSyn yeast inh 12.6µM*, TDP43 rescue 14.4% and Abeta yeast res inactive.
Screening CC(=O)Nc1ccc(/C=C2\CCc3ccccc3C2=O)cc1 returned FUS suppressor inactive, MmCpn inh -2.8%, ClpP mod 3.4%, aSyn yeast inh 0.0%, TDP43 rescue 35.5µM* and Abeta yeast res inactive.
`Cc1cccc(N2CCN(C(=O)Cn3c(-c4cccs4)cc4ccccc43)CC2)c1C` gave FUS suppressor inactive, ClpP mod 15.8µM*, TDP43 rescue 15.6% and Abeta yeast res inactive.
`COc1ccc(C)cc1NC(=O)Nc1ccccc1` gave FUS suppressor inactive, MmCpn inh 1.1%, ClpP mod 0.4%, aSyn yeast inh -0.6%, TDP43 rescue -3.1% and Abeta yeast res inactive.
`COc1ccc(OC)c(NC(=O)CNC(=O)c2cccs2)c1` gave FUS suppressor inactive, MmCpn inh 0.9%, ClpP mod 1.1%, aSyn yeast inh -9.9%, TDP43 rescue 0.0% and Abeta yeast res inactive.
COc1ccccc1C1/C(=C(/O)c2ccc(C)cc2)C(=O)C(=O)N1CC(C)O (centres undefined) was read as FUS suppressor inactive, MmCpn inh 0.2%, ClpP mod 28.2µM*, aSyn yeast inh 1.3%, TDP43 rescue 2.4% and Abeta yeast res inactive.
For N/C(=N\OC(=O)c1ccccc1Cl)c1ccncc1 the results were FUS suppressor inactive, MmCpn inh -6.2%, ClpP mod 2.9%, aSyn yeast inh 6.7%, TDP43 rescue 25.1µM* and Abeta yeast res inactive.
For CCOc1cc(C)c(C(C)C)cc1S(=O)(=O)n1ccnc1CC the results were FUS suppressor inactive, ClpP mod 0.3%, TDP43 rescue 20µM* and Abeta yeast res inactive.
CCSc1nnc2c(n1)OC(c1ccc(C)cc1)N(C(C)=O)c1ccccc1-2 (centres undefined) was read as FUS suppressor inactive, ClpP mod 0.2%, TDP43 rescue 27.8% and Abeta yeast res inactive.
For C[C@@H]1CN([C@H](C)CO)C(=O)c2cccc(NC(=O)NC3CCCCC3)c2O[C@@H]1CN(C)C(=O)Nc1ccc(C(F)(F)F)cc1 the results were FUS suppressor 31.6µM*, MmCpn inh -1.4%, ClpP mod -12.0%, aSyn yeast inh -15.3%, TDP43 rescue 13.6% and Abeta yeast res inactive.
Screening Cc1occc1C(=O)n1cnc2ccccc21 returned MmCpn inh 0.9%.
For COc1cccc(C(O)c2nc(-c3cc4ccccc4o3)cs2)c1 (centres undefined) the results were FUS suppressor inactive, ClpP mod -3.6%, aSyn yeast inh inconclusive, TDP43 rescue 20µM* and Abeta yeast res inactive.
O=C(c1ccc(CS(=O)c2ccccc2Cl)o1)N1CCCCCC1 (centres undefined) was read as FUS suppressor inactive, MmCpn inh 1.1%, ClpP mod 0.6%, aSyn yeast inh -2.4%, TDP43 rescue -0.1% and Abeta yeast res inactive.
Screening O=C(CS(=O)(=O)c1nc(-c2ccc(Cl)cc2)cn1-c1ccccc1)Nc1ccc(F)cc1F returned FUS suppressor inconclusive, ClpP mod -8.2%, TDP43 rescue 14.1µM* and Abeta yeast res inactive.
For COc1ccc(OC)c(/C=C/C(=O)N2CCCc3ccccc32)c1 the results were FUS suppressor inactive, MmCpn inh 1.2%, aSyn yeast inh 12.4%, TDP43 rescue inconclusive and Abeta yeast res inactive.
`COC(=O)C[C@H]1CC[C@H]2[C@H](COc3ccc(NC(=O)Nc4ccccc4F)cc3C(=O)N2C)O1` gave FUS suppressor inactive.
For CCCCOc1ccc(C(=O)NCC2(c3ccccc3)CCOCC2)cc1 the results were FUS suppressor inconclusive, MmCpn inh -1.3%, ClpP mod -0.3%, aSyn yeast inh 1.9%, TDP43 rescue 15.8µM* and Abeta yeast res inactive.
For CCOC(=O)c1nc(Nc2ccc(Cl)cc2)c2c(C)noc2n1 the results were FUS suppressor inactive, ClpP mod 2.9%, TDP43 rescue inconclusive and Abeta yeast res inactive.
For O=c1cc(-c2ccccc2)[nH]c2nc3ccccc3n12 the results were FUS suppressor inactive, MmCpn inh -7.7%, ClpP mod 11.2µM*, aSyn yeast inh -18.9%, TDP43 rescue -6.2% and Abeta yeast res inactive.
O=C(Nc1cccc(OC(F)(F)F)c1)C1Cc2c(-c3ccc(Cl)cc3)ccnc2O1 (centres undefined) was read as FUS suppressor inactive, ClpP mod inconclusive, aSyn yeast inh inconclusive, TDP43 rescue 20.7% and Abeta yeast res inactive.

Screening data: PubChem, National Center for Advancing Translational Sciences (NCATS)
